Reference: PubChem BioAssay (EPA / NIEHS)
The source made the active and inactive calls. How the source made its calls: active means hit-call score of the fitted dose curve at least 0.9, where 1 is the maximum; inactive means score below 0.9.

These molecules were tested on Interferon-gamma inducible Protein 10 (IP10), CXCL10 (gene 3627) (assay: BSK_BE3C_IP10: BioMAP Diversity Plus: BE3C Assay for Interferon-gamma inducible Protein 10 (IP10) Biomarker Activity (AID 2283034)). Details: primary human bronchial epithelial cells; actives raise or lower the signal.
Method in brief: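 Using primary human bronchial epithelial cultures, the assay captures IP-10 by ELISA one day (24 h) after exposure. Parallel SRB staining of total protein flags overt cytotoxicity. Fits run bidirectionally relative to DMSO.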
For `CCS(=O)(=O)c1cccnc1S(=O)(=O)NC(=O)Nc1nc(OC)cc(OC)n1`, the outcome was “inactive”.
`CCOC1Oc2ccc(OS(C)(=O)=O)cc2C1(C)C` (configuration not stated) was tested, and the outcome was “inactive”.
In the case of `[2H]C1([2H])[n+]2ccccc2-c2cccc[n+]2C1([2H])[2H]`, the outcome was “inactive”.
With `O=C(O)CCCOc1ccc(Cl)cc1Cl` the outcome was “inactive”.
For `CC(C)N(C(=O)COc1nnc(C(F)(F)F)s1)c1ccc(F)cc1`, the outcome was “inactive”.
`O=C(NC(=O)c1c(F)cccc1F)Nc1ccc(OC(F)(F)C(F)OC(F)(F)F)c(Cl)c1` (configuration not stated) was tested, and the outcome was “inactive”.
In the case of `N#Cc1c(Cl)c(Cl)c(Cl)c(C#N)c1Cl`, the AC50 was 2.35 µM (active).
In the case of `COC(=O)c1ccccc1S(=O)(=O)NC(=O)N(C)c1nc(C)nc(OC)n1`, the outcome was “inactive”.
For `CNC(=O)Oc1cccc(N=CN(C)C)c1`, the outcome was “inactive”.
With `CCN(CC)C(=O)SCc1ccc(Cl)cc1` the outcome was “inactive”.
With `Clc1ccccc1-c1nnc(-c2ccccc2Cl)nn1` the outcome was “inactive”.
`COC(=O)c1ccccc1CS(=O)(=O)NC(=O)Nc1nc(OC)cc(OC)n1` was tested, and the outcome was “inactive”.
With `Cc1cc(C)nc(NC(=O)NS(=O)(=O)c2ccccc2C(=O)OC2COC2)n1` the outcome was “inactive”.
In the case of `CC1(c2ccc(Oc3ccccc3)cc2)OC(=O)N(Nc2ccccc2)C1=O` (configuration not stated), the AC50 was 15 µM (active).
For `CCOc1nc(NC)nc(NC(=O)NS(=O)(=O)c2ccccc2C(=O)OC)n1`, the outcome was “inactive”.
In the case of `CCc1ccc(C(=O)NN(C(=O)c2cc(C)cc(C)c2)C(C)(C)C)cc1`, the outcome was “inactive”.
In the case of `O=[N+]([O-])c1c(Cl)c(Cl)c(Cl)c(Cl)c1Cl`, the outcome was “inactive”.
In the case of `CCC(C)(C)C(=O)OC1=C(c2ccc(Cl)cc2Cl)C(=O)OC12CCCCC2`, the AC50 was 31.3 µM (active).
For `CCC(C)(NC(=O)c1cc(Cl)c(C)c(Cl)c1)C(=O)CCl` (configuration not stated), the AC50 was 34 µM (active).
In the case of `COc1nn(CSP(=S)(OC)OC)c(=O)s1`, the outcome was “inactive”.
With `C#CCN1C(=O)COc2cc(F)c(N3C(=O)C4=C(CCCC4)C3=O)cc21` the outcome was “inactive”.
`CC(C)(C)C(O)/C(=C\c1ccc(Cl)cc1Cl)n1cncn1` (configuration not stated) was tested, and the AC50 was 31.1 µM (active).
`COP(=O)(OC)OC=C(Cl)Cl` was tested, and the outcome was “inactive”.
In the case of `ClC1C(Cl)C(Cl)C(Cl)C(Cl)C1Cl` (configuration not stated), the outcome was “inactive”.
`CC1(C)C(C=C(Cl)Cl)C1C(=O)OC(C#N)c1ccc(F)c(Oc2ccccc2)c1` (configuration not stated) was tested, and the outcome was “inactive”.
For `COP(=S)(OC)Oc1ccc([N+](=O)[O-])cc1`, the outcome was “inactive”.
`CC[C@H](C)[C@H]1O[C@]2(C=C[C@@H]1C)C[C@@H]1C[C@@H](C/C=C(\C)[C@@H](O[C@H]3C[C@H](OC)[C@@H](O[C@H]4C[C@H](OC)[C@@H](O)[C@H](C)O4)[C@H](C)O3)[C@@H](C)/C=C/C=C3\CO[C@@H]4[C@H](O)C(C)=C[C@@H](C(=O)O1)[C@]34O)O2` (tested in a mixture with another compound) was tested, and the AC50 was 5.96 µM (active).
